The whole screen tested about 100,000 compounds, of which about 770 (0.77%) were called active. No stated cut-off is given here; in the data, active means inhibition above about 50%; inactive means the rest. The list comes from a sample in which actives are over-represented; it also holds similar structures and randomly drawn compounds.

This note sets out measurements from PubChem BioAssay AID372 (MTDP, 2006).

The assay addresses Gag-Pol polyprotein (Human immunodeficiency virus type 1 group M subtype B (isolate HXB2)) (UniProt P04585). Kind of assay: RNase H inhibition, HIV 1 Gag Pol polyprotein, FRET biochemical assay, screening (AID 372). The following applies: HIV-1 RT RNase H, FRET RNA/DNA substrate fluorescence; at 10 µM; stronger effect = higher value.
A word on the inhibition: it is the change of the read-out against control, counted positive when it falls. `Cc1ccc(-c2nc3cc(Cl)cc(Cl)c3o2)cc1NC(=O)Cc1ccc(Cl)cc1`: the inhibition is 38% (inactive). For `O=C(CCN1C(=O)/C(=C/c2ccccc2Cl)SC1=S)Nc1ccc(-c2ccccc2)cc1` the value was 16% (inactive). The value for `Cc1ccc(OCCCNC(C)(C)C)c(C(C)(C)C)c1` was 62% (active). For `COc1cc(C=C2C(=O)N(c3ccc(C)cc3)C(=S)N(c3ccc(C)cc3)C2=O)ccc1O` the value was 0% (inactive). Regarding `O=C1NC(=O)N(c2cccc(F)c2)C(=O)/C1=C/c1cccn1-c1ccc(Cl)cc1`, the inhibition is 59% (active).

For the molecule `COc1ccc2c(c1)-c1c(ssc1=S)C(C)(C)N2C(=O)/C=C/c1ccc(OC)c(OC)c1`, the inhibition is 27% (inactive).

Turning to `Cc1ccccc1N1C(=O)C2C3c4ccccc4C(C)(c4ccccc43)C2C1=O` (stereo unspecified), the inhibition was 0% (inactive). For `O/N=C1\CCCc2c1nc(-c1ccc(F)cc1)n2O` the value was 0% (inactive). For `Cc1ccc(-c2nc3ccccc3o2)cc1NC(=O)COc1ccccc1C` the value was 50% (active); for `Cc1cccc(N2CCN(C(=O)c3c(-c4ccccc4Cl)noc3C)CC2)c1C`, 9% (inactive); for `O=C(c1ccccc1)N1N=C(c2ccccc2)CC1(O)C(F)(F)F` (stereo unspecified), 9% (inactive). The value for `O=C(N/N=C/c1ccncc1)c1cccc(I)c1` was 0% (inactive); that for `Cc1cc2c(cc1C)CN(c1cccc(C(=O)N/N=C/c3ccc(N(C)C)cc3)c1)C2` was 47% (inactive); that for `CCc1ccc2oc(-c3ccc(C)c(NC(=O)COc4ccccc4)c3)nc2c1` was 44% (inactive).

Turning to `C=CCN1C(=O)/C(=C\c2ccc(-c3ccc(C(=O)OCC)cc3)o2)C(=O)NC1=S`, the inhibition is 45% (inactive). In the case of `COc1ccc(OCCCOc2ccccc2Br)cc1`, the inhibition was 12% (inactive). For `Cc1cc(N2Cc3ccccc3C2)ccc1/C=C1\C(=O)NC(=O)N(Cc2ccco2)C1=O` the value was 42% (inactive); for `Cc1cc(C)c2oc(-c3cccc(NC(=O)Cc4ccc(Cl)cc4)c3)nc2c1`, 25% (inactive). For `CC(CCC(=O)Nc1nc2ccccc2s1)CC(=O)Nc1nc2ccccc2s1` (stereo unspecified) the value was 15% (inactive); for `COc1cc(/C=C2\SC(N)=NC2=O)cc(Br)c1OCc1cccc2ccccc12`, 30% (inactive); for `O=C(N/N=C/c1ccc(OC2CSC2)cc1)c1ccccc1`, 6% (inactive). For `O=C(Nc1cc(NC(=O)c2cc(Cl)ccc2Cl)ccc1Cl)c1ccccc1` the value was 20% (inactive); for `CCCC(=O)Nc1ccc(N2CCOCC2)c(Cl)c1`, 0% (inactive); for `C=CCOc1ccccc1/C=N/NC(=O)c1cccc(I)c1`, 10% (inactive). As for `COc1ccc(-c2nc3cc(NC(=S)NC(=O)c4ccccc4Cl)ccc3o2)cc1Cl`, the inhibition was 45% (inactive). The value for `COc1ccc(C(=O)NC(=S)Nc2ccc(S(=O)(=O)N=C(N)N)cc2)cc1` was 2% (inactive). The value for `O=C(Nc1nc2ccc3ccccc3c2s1)c1cccc(Cl)c1` was 5% (inactive); that for `CCCN1CCC(NCCc2ccc(F)cc2)CC1` was 1% (inactive); that for `Cc1ccc(N=Cc2ccc(OC3CSC3)cc2)cc1C` was 8% (inactive).

On to `O=C1c2cccc3c([N+](=O)[O-])ccc(c23)C(=O)N1c1ccc(O)cc1`, for which the inhibition is 13% (inactive). For `Cc1ccc(-c2nc3cc(Cl)ccc3o2)cc1NC(=O)c1cccc(Cl)c1Cl` the value was 16% (inactive). For `COc1ccc(/C=C/c2ccc3ccccc3n2)cc1` the value was 17% (inactive).

Consider `CS(=O)(=O)N(Cc1ccc(Cl)cc1)c1ccc(C(=O)N2CCCC2)cc1`, for which the inhibition was 57% (active). For `O=C(COc1ccccc1Cl)NNC(=O)c1cc2ccccc2cc1O` the value was 6% (inactive); for `COc1cc(/C=C/c2nc3ccccc3c(=O)n2-c2ccccc2[N+](=O)[O-])ccc1O`, 35% (inactive); for `CC(=O)c1cccc(NC(=O)CC2S/C(=N\N=C(/C)c3ccc(Cl)cc3)NC2=O)c1` (stereo unspecified), 13% (inactive). The value for `O=C1S/C(=C/c2cccc(Br)c2)C(=O)N1c1ccccc1` was 12% (inactive); that for `C=CCN1C(=O)/C(=C\c2ccc(I)o2)C(=O)NC1=S` was 27% (inactive); that for `CC1=C(C(=O)Nc2ccc(Br)cc2)C(c2ccc(C)cc2)NC(=S)N1` (stereo unspecified) was 57% (active). The value for `Cc1ccc(-c2nc3ccccc3o2)cc1NC(=O)COc1ccccc1` was 8% (inactive). As to `COc1cc2ccccc2cc1C(=O)Nc1ccc2c(c1)C(=O)c1ccccc1C2=O`, the inhibition is 38% (inactive).

With `CN1C(=O)CS/C1=N/S(=O)(=O)c1ccc([N+](=O)[O-])cc1`, the inhibition is 10% (inactive).

Take `Cc1ccc(C(=O)NC(C(=O)NC(C)(C)C)C23CC4CC(CC(C4)C2)C3)cc1` (stereo unspecified): the inhibition was 16% (inactive).

For the molecule `CCOCCOC(=O)C1=C(C)N(CC)C(=O)NC1c1ccc([N+](=O)[O-])cc1` (stereo unspecified), the inhibition is 0% (inactive). The value for `COC(=O)CCCCCN1C(=O)c2ccccc2C1=O` was 6% (inactive); that for `COC(=O)C1=C(C)NC2=C(C(=O)CC(c3ccc(OC)cc3)C2)C1c1cccc(OC)c1OC` (stereo unspecified) was 11% (inactive).

For `O=C(/C=C/c1ccc(F)cc1)Nc1cccc2cccnc12`, the inhibition was 7% (inactive). Consider `O=c1c(-c2ccccc2Cl)c(C(F)(F)F)oc2c(O)c(O)ccc12`, for which the inhibition is 41% (inactive). The value for `O=C(/C=C/c1cccs1)Nc1ncc(Cc2ccccc2Cl)s1` was 4% (inactive); that for `O=C(Cc1ccc(Cl)cc1)Nc1ccc2nn(-c3ccc(F)cc3)nc2c1` was 41% (inactive); that for `CC(C(=O)N1CCOCC1)N1C(=O)c2cccc3cccc(c23)C1=O` (stereo unspecified) was 19% (inactive). The value for `N#C/C(=C\c1cc(Br)ccc1OCc1cccc2ccccc12)C(N)=O` was 30% (inactive). For `Cc1ccc2nc(-c3ccc(NC(=S)NC(=O)c4cccc(F)c4)cc3)sc2c1` the value was 56% (active); for `COC(=O)C1=C(C(=O)OC)SC2(S1)C(c1ccccc1)=CSC(C(=O)OC)=C2C(=O)OC`, 54% (active); for `O=C(c1cccc(Br)c1)N1N=C(c2ccc(F)cc2)CC1(O)C(F)(F)F` (stereo unspecified), 22% (inactive). Turning to `O=C(Nc1cc(C(=O)Nc2ccccc2-c2ccccc2)cc(C(=O)Nc2ccccc2-c2ccccc2)c1)c1ccc([N+](=O)[O-])cc1`, the inhibition was 19% (inactive). For `COc1ccc(NC(=O)c2ccc(C)c([N+](=O)[O-])c2)cc1` the value was 6% (inactive); for `O=S(=O)(c1ccc(-c2csc(Nc3ccc4c(c3)OCO4)n2)cc1)N1CCOCC1`, 8% (inactive). Turning to `COc1ccc(CC(=O)N2CCCc3ccccc32)cc1OC`, the inhibition was 5% (inactive). For `Cc1ccc(NC(=O)CSc2nc3ccccc3s2)cc1C` the value was 41% (inactive). For `Cc1ccc(Cl)cc1NC(=O)/C(C#N)=C\c1ccc(I)o1` the value was 9% (inactive). For `CCOC(=O)c1c(NC(=O)c2cc(-c3ccccc3)nc3ccccc23)sc(C(N)=O)c1C` the value was 24% (inactive). As for `COc1ccc(CNC(=O)C(=O)Nc2ccccc2OC)cc1`, the inhibition is 44% (inactive). The value for `COC(=O)c1sccc1NS(=O)(=O)c1ccc(OC)cc1` was 0% (inactive); that for `Cc1nc(SCC(=O)c2ccc(O)c(O)c2)n[nH]1` was 42% (inactive); that for `Oc1ccc(-c2nc(-c3ccccc3)c(-c3cccs3)[nH]2)cc1O` was 63% (active). For `CCOc1ccc(N(CC(=O)Nc2cccc(C)c2)S(C)(=O)=O)cc1` the value was 17% (inactive); for `O=C(/C=C/c1ccccc1)C1=C(O)C(=O)N(c2ccccc2)C1c1cccc([N+](=O)[O-])c1` (stereo unspecified), 10% (inactive); for `COc1cc(OC)cc(C(=O)Nc2cccc(-c3nc4ccccc4s3)c2)c1`, 5% (inactive). `Cc1ccc(/C=C2\SC(=S)N(CCCC(=O)Nc3ccc(C)cc3)C2=O)cc1`: the inhibition is 10% (inactive).

`COc1cc(/C=c2\sc3nc4c(C)c(C)ccc4n3c2=O)cc(OC)c1O`: the inhibition was 58% (active). For `Cc1ccc2nc(-c3ccc(NC(=S)NC(=O)c4ccc(C)c(C)c4)cc3)oc2c1` the value was 18% (inactive); for `CCN(CC)C(=O)CSc1nc(-c2ccccc2)c(-c2ccccc2)o1`, 15% (inactive); for `O=C(Nc1ccc2oc(-c3ccccc3)nc2c1)c1ccc2c(c1)OCCO2`, 11% (inactive). The value for `N#Cc1ccccc1COc1ccc(C=C2C(=O)NC(=S)NC2=O)cc1Br` was 46% (inactive); that for `CCC(=O)Nc1ccc(NC(=O)COc2ccc(Cl)cc2Cl)cc1` was 27% (inactive). The value for `O=C(/C=C/c1cccc([N+](=O)[O-])c1)Nc1ccc(-c2nc3ccccc3o2)cc1` was 54% (active).

For the molecule `CCOC(=O)c1[nH]c(C)c(C(=O)N/N=C/c2ccc(-c3ccc(Cl)cc3)o2)c1C`, the inhibition was 18% (inactive). The value for `COc1cc(/C=N/N2C(=O)C3C4C=CC(CC4)C3C2=O)cc(I)c1O` (stereo unspecified) was 0% (inactive). For `Cc1ccc(N2C(=O)C(=Cc3ccc(O)cc3)C(=O)N(c3ccc(C)cc3)C2=S)cc1` the value was 56% (active). For `Cc1ccc(/C(O)=C2/C(=O)C(=O)N(c3ccccc3)C2c2ccc([N+](=O)[O-])cc2)cc1` (stereo unspecified) the value was 0% (inactive); for `CC1CCN(C(=O)CCCN2C(=O)c3cccc4cccc(c34)C2=O)CC1`, 56% (active); for `O=C(Nc1ccc(-c2ccc(Cl)cc2)cc1)C1CC1`, 6% (inactive). As for `O=C1C(=O)N(CN2CCOCC2)c2ccc(Br)cc21`, the inhibition was 18% (inactive).

Turning to `Cc1ccnc(NC(=O)c2cc(-c3ccc(C)c(C)c3)nc3ccccc23)c1`, the inhibition was 4% (inactive).

`COc1ccc(/C=C2/SC(=O)N(CC(=O)Nc3ccc(C)c(C)c3)C2=O)cc1OC`: the inhibition was 22% (inactive). The value for `Cc1cccc(CSCc2nnc(NC(=O)Nc3ccc(Cl)cc3Cl)s2)c1` was 53% (active); that for `O=C(CSc1nc2ccc(N3C(=O)c4ccccc4C3=O)cc2s1)Nc1ccc(F)cc1` was 11% (inactive). In the case of `O=S(=O)(NC1CCCCCCC1)c1ccc(F)cc1`, the inhibition was 7% (inactive).

As for `O=C(O)c1cccc([N+](=O)[O-])c1C(=O)Nc1cccc(Cl)c1`, the inhibition is 7% (inactive). For `C=CCn1c(CSc2nc3ccccc3s2)nnc1SC/C=C/c1ccccc1` the value was 59% (active); for `O=[N+]([O-])c1ccccc1C=Nc1cccc2ccccc12`, 6% (inactive). For `COc1cc(N/C=C(/C#N)c2nc(-c3ccc(OC)c(OC)c3)cs2)c(OC)cc1Cl` the value was 48% (inactive); for `O=Cc1cc(Cl)c(OCc2ccc(F)cc2)c(Cl)c1`, 41% (inactive). As for `Cc1ccc(CN2CCN(/N=C\c3ccccc3)CC2)cc1`, the inhibition is 8% (inactive). For `O=C(NN1C(=O)/C(=C/c2ccc(O)c(O)c2)SC1=S)c1ccccc1Br` the value was 50% (active).
